# Results taken from ChEMBL document CHEMBL1961873, “Compounds: GSK PKIS; Assays: Nanosyn kinase panel” (2012).
# Columns and labels:
# [1] = biological target: T1, Aurora kinase A (Homo sapiens) (UniProt O14965); conditions: at 1 µM;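 also: values are mean percent inhibition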
# T1 sequence (whole entry): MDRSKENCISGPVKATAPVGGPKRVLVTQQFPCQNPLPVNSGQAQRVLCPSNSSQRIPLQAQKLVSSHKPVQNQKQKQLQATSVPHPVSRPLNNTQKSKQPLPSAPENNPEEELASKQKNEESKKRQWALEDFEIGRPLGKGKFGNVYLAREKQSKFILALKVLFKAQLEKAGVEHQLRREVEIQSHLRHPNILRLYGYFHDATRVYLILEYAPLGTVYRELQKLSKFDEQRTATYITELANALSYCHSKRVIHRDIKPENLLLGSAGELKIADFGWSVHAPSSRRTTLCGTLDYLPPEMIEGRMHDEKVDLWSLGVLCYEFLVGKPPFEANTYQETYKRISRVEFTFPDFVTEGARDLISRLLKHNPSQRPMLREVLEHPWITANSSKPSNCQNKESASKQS
# [2] = biological target: Aurora kinase B (Homo sapiens) (UniProt Q96GD4); conditions: at 0.1 µM
# [3] = biological target: Aurora kinase B (Homo sapiens) (UniProt Q96GD4); conditions: at 1 µM
# [4] = biological target: T2, Aurora kinase C (Homo sapiens) (UniProt Q9UQB9); conditions: at 0.1 µM
# T2 sequence (whole entry): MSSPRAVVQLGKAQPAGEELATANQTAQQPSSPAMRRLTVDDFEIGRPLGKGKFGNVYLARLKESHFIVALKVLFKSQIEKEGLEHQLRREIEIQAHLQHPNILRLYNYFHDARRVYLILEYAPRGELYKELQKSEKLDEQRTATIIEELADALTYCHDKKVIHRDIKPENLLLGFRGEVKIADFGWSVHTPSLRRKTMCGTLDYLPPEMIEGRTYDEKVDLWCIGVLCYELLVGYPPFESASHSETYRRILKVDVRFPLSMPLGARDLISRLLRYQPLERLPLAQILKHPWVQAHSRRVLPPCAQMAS
# [5] = biological target: T2, Aurora kinase C (Homo sapiens); conditions: at 1 µM
# [6] = biological target: Serine/threonine-protein kinase 10 (Homo sapiens) (UniProt O94804); conditions: at 0.1 µM
# [7] = biological target: Serine/threonine-protein kinase 10 (Homo sapiens) (UniProt O94804); conditions: at 1 µM
# [8] = biological target: T3, Mitogen-activated protein kinase kinase kinase kinase 2 (Homo sapiens) (UniProt Q12851); conditions: at 0.1 µM
# T3 sequence (whole entry): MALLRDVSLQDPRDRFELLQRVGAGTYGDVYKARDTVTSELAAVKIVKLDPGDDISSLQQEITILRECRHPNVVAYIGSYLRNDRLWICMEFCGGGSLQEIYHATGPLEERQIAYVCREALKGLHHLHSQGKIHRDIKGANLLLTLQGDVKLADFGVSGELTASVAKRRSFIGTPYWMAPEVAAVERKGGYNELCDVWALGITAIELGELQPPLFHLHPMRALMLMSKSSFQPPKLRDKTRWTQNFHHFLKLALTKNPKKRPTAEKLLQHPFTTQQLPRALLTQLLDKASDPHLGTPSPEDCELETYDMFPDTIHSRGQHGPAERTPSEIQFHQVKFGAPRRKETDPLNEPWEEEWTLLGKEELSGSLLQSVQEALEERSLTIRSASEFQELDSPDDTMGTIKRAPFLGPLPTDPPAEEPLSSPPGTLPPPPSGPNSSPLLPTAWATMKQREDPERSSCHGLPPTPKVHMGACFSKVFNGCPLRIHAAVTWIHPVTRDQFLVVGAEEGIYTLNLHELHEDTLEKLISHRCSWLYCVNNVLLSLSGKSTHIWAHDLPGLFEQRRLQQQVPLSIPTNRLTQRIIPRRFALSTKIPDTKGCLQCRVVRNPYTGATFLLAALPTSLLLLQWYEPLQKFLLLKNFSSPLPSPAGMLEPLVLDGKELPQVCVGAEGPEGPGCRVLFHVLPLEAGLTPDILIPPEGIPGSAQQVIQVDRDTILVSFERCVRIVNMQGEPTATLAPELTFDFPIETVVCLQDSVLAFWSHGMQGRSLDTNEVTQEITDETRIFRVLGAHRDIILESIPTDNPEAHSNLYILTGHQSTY
# [9] = biological target: T3, Mitogen-activated protein kinase kinase kinase kinase 2 (Homo sapiens); conditions: at 1 µM
# [10] = biological target: Mitogen-activated protein kinase kinase kinase kinase 4 (Homo sapiens) (UniProt O95819); conditions: at 0.1 µM
# [11] = biological target: Mitogen-activated protein kinase kinase kinase kinase 4 (Homo sapiens) (UniProt O95819); conditions: at 1 µM
# [12] = biological target: Dual specificity mitogen-activated protein kinase kinase 1 (Homo sapiens) (UniProt Q02750); conditions: at 0.1 µM
# [13] = biological target: Dual specificity mitogen-activated protein kinase kinase 1 (Homo sapiens) (UniProt Q02750); conditions: at 1 µM
# [14] = biological target: Misshapen-like kinase 1 (Homo sapiens) (UniProt Q8N4C8); conditions: at 0.1 µM
# [15] = biological target: Misshapen-like kinase 1 (Homo sapiens) (UniProt Q8N4C8); conditions: at 1 µM
# [16] = biological target: T4, Serine/threonine-protein kinase 4 (Homo sapiens) (UniProt Q13043); conditions: at 0.1 µM
# T4 sequence (whole entry): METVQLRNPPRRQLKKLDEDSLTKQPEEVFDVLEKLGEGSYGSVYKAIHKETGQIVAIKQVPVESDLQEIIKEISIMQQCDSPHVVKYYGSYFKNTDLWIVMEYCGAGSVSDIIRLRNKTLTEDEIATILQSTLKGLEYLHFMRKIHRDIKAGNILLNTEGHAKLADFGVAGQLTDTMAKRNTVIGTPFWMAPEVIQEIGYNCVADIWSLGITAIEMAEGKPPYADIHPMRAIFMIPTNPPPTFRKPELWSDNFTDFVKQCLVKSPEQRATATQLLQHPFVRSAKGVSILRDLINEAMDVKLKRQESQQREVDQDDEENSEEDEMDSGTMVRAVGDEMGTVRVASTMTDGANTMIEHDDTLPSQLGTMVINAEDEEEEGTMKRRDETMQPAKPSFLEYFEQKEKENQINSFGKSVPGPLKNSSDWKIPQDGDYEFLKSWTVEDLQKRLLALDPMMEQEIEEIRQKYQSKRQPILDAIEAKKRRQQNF
# [17] = biological target: T4, Serine/threonine-protein kinase 4 (Homo sapiens); conditions: at 1 µM
# [18] = biological target: T5, Serine/threonine-protein kinase 3 (Homo sapiens) (UniProt Q13188); conditions: at 0.1 µM
# T5 sequence (whole entry): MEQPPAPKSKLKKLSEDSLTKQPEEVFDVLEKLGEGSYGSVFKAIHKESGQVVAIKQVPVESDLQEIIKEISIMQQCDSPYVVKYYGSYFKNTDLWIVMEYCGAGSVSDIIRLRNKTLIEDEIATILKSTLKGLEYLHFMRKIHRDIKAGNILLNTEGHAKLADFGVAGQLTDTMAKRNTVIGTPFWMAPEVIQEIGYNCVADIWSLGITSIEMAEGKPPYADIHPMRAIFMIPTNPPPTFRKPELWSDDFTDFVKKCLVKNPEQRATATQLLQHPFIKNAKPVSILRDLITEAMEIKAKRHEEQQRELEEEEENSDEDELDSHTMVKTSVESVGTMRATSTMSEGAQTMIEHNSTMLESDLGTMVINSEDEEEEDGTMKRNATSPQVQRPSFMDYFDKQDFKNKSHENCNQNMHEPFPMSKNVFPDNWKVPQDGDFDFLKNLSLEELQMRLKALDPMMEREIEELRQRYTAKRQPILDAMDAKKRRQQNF
# [19] = biological target: T5, Serine/threonine-protein kinase 3 (Homo sapiens); conditions: at 1 µM
# [20] = biological target: Serine/threonine-protein kinase 26 (Homo sapiens) (UniProt Q9P289); conditions: at 0.1 µM
# Serine/threonine-protein kinase 26 (Homo sapiens), sequence (Q9P289 2-416 limits assumed): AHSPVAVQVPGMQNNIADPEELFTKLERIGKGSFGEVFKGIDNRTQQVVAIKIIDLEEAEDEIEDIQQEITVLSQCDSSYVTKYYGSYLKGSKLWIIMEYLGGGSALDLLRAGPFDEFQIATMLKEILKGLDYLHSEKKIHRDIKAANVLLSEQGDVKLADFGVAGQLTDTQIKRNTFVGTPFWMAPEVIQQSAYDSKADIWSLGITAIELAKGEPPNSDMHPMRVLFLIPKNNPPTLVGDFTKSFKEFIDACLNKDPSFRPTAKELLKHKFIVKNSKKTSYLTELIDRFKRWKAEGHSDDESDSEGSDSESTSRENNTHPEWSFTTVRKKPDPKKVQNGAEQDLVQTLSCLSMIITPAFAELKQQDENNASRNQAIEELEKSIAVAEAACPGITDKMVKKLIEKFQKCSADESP
# Misshapen-like kinase 1 (Homo sapiens), sequence (Q8N4C8 whole entry, looked up): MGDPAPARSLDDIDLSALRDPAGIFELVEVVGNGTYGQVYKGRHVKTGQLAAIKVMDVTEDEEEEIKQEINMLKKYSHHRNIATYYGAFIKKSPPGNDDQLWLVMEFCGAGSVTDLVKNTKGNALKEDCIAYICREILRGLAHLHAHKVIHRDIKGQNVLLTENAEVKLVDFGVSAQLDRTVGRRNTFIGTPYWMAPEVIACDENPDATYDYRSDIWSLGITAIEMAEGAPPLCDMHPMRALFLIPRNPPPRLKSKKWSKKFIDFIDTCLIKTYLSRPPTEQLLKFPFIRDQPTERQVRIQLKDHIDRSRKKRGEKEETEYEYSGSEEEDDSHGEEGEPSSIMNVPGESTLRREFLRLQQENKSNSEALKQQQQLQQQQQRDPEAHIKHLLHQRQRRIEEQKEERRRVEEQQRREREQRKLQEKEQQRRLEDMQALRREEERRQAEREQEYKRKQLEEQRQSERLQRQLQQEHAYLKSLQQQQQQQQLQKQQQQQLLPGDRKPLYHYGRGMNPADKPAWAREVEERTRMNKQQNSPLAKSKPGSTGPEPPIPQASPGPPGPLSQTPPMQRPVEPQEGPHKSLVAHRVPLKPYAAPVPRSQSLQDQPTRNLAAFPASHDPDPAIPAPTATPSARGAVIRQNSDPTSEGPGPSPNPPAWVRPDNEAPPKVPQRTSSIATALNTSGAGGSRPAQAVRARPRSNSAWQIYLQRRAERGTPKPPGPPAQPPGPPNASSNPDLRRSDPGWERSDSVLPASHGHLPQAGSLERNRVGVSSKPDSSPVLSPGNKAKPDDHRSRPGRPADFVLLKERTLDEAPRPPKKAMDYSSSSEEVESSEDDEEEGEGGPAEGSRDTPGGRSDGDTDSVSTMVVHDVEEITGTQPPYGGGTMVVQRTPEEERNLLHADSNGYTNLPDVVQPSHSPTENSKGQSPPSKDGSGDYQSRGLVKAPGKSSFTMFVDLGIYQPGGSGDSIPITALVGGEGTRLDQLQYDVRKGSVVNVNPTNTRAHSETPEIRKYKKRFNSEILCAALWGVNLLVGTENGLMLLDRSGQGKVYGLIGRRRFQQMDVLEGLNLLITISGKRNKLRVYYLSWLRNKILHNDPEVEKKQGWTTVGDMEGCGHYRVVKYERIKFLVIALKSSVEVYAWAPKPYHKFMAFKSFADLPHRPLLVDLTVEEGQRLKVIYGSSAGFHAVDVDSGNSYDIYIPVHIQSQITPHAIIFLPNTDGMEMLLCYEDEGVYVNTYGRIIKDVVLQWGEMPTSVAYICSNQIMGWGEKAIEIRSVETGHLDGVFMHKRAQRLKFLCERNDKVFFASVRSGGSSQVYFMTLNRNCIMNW
# Dual specificity mitogen-activated protein kinase kinase 1 (Homo sapiens), sequence (Q02750 whole entry): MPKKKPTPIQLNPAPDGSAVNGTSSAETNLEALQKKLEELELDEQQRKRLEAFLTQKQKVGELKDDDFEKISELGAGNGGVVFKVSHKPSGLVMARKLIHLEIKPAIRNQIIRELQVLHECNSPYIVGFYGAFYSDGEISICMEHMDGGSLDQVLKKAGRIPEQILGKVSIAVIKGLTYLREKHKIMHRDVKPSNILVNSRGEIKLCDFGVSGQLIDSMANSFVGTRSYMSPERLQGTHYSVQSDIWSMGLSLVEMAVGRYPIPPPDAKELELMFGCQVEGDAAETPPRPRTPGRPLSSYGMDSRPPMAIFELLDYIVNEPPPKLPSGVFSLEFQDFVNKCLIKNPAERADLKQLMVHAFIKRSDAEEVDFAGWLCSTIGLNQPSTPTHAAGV
# Serine/threonine-protein kinase 10 (Homo sapiens), sequence (O94804 whole entry, looked up): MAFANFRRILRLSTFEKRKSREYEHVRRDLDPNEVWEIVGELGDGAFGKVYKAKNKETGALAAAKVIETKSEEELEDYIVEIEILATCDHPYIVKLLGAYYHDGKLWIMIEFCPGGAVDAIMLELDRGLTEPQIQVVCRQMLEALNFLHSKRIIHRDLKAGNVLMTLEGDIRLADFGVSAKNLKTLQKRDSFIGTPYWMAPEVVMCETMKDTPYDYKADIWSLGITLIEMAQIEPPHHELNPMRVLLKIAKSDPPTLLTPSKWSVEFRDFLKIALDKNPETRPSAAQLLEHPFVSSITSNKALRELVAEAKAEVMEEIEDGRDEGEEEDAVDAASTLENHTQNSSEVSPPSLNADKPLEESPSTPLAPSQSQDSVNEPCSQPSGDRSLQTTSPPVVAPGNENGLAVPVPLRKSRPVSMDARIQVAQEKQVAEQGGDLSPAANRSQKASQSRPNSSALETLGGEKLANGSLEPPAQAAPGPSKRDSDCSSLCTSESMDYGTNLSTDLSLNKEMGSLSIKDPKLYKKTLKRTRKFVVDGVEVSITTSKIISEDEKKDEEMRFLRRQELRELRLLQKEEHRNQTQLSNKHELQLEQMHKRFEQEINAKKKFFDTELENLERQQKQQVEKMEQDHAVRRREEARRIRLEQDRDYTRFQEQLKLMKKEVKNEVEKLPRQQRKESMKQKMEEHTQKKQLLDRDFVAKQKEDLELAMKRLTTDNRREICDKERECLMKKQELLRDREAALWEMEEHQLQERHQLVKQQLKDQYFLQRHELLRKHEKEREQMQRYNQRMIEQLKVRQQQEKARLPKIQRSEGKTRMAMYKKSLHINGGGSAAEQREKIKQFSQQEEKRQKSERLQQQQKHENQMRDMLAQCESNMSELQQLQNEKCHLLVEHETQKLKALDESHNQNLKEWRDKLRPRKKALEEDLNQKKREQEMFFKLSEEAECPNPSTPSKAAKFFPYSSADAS
# Mitogen-activated protein kinase kinase kinase kinase 4 (Homo sapiens), sequence (O95819 2-1239 limits assumed): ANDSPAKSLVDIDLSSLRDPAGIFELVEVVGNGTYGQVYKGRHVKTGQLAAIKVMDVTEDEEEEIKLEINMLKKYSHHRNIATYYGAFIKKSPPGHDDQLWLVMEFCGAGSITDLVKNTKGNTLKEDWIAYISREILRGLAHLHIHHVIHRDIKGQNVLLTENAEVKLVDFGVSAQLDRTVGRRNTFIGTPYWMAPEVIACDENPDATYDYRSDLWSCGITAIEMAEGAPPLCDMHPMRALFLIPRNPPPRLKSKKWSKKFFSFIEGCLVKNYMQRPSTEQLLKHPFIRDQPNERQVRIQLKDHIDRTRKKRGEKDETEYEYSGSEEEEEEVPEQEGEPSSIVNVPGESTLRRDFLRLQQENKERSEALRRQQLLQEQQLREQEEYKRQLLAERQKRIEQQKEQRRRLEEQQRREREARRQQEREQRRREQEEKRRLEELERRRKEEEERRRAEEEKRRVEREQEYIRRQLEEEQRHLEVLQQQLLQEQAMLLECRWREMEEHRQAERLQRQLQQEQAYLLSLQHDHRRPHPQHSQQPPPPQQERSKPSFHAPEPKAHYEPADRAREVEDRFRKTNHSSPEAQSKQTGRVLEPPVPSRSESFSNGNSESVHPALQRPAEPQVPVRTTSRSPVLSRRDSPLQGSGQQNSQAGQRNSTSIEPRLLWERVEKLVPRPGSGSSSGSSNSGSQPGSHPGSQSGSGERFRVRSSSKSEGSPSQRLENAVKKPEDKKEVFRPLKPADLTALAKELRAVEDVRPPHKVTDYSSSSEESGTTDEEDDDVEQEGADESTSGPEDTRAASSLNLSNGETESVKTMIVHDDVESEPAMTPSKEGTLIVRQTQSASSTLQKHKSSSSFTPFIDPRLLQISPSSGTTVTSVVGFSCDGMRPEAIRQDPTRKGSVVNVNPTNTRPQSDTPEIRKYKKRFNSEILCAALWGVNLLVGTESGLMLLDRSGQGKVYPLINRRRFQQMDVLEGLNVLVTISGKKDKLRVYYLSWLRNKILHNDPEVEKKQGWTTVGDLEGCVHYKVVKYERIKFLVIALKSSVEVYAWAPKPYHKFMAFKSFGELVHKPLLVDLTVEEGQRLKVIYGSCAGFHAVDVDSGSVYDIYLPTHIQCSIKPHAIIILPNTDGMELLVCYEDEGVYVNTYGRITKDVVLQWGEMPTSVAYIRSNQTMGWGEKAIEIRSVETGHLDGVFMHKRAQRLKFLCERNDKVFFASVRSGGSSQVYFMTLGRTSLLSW
# Aurora kinase B (Homo sapiens), sequence (Q96GD4 whole entry): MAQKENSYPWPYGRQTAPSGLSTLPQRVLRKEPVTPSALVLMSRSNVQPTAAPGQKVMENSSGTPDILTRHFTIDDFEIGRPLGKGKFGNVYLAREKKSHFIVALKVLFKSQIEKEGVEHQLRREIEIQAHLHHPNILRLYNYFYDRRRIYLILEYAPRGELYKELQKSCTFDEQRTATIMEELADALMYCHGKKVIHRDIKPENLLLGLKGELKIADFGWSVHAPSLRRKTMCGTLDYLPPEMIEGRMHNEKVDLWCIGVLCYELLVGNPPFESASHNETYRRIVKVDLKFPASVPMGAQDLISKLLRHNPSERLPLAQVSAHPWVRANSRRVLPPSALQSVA
SMILES,inhibition [1] [%],inhibition [2] [%],inhibition [3] [%],inhibition [4] [%],inhibition [5] [%],inhibition [6] [%],inhibition [7] [%],inhibition [8] [%],inhibition [9] [%],inhibition [10] [%],inhibition [11] [%],inhibition [12] [%],inhibition [13] [%],inhibition [14] [%],inhibition [15] [%],inhibition [16] [%],inhibition [17] [%],inhibition [18] [%],inhibition [19] [%],inhibition [20] [%]
O=C(Nc1n[nH]c2nc(-c3ccco3)c(Br)cc12)C1CC1,45.6,5.16,14.5,2.71,29.4,6.48,11.3,-0.14,2.51,4.76,8.55,3.9,3.63,5.14,8.29,5.17,4,6.08,5.58,-1.82
COC(=O)Nc1nc2cc(Oc3cccc(NC(=O)Nc4cc(C(F)(F)F)ccc4F)c3)ccc2[nH]1,1.22,-1.59,-0.29,0.03,4.29,4.04,12.5,1.34,3.06,3.21,4.32,0.59,0.38,1.15,3.21,-1.6,0.24,-1.24,0.17,0.73
Cc1cc(O)cc(C)c1/C=C/c1cncc(-c2nn[nH]n2)c1,-0.41,-2.87,1.12,-3.31,-0.15,5.3,39.7,1.25,5.33,8.4,25.3,6.51,5.24,9.23,21.7,3.48,9.22,4.45,10.7,-1.84
CC1=C(C(=O)Nc2ccc3[nH]ncc3c2)C(c2ccc(F)cc2)NC(=O)N1 (stereo not given),62.7,3.96,18.5,2.09,26.9,1.26,5.18,1.97,3.21,7.49,11.1,2.25,5.95,7.37,13,1.11,5.91,1.29,6.58,0.66
Nc1ncnc2occ(-c3ccc(NC(=O)Nc4cc(C(F)(F)F)cc(C(F)(F)F)c4)cc3)c12,46,10.6,44.5,1.5,79.7,9.76,29,15.7,48.9,2.54,5.19,0.93,3.12,5.87,-1.47,3.59,6.92,4.8,5.55,-0.71
CNC(=O)c1cncc(/C=C/c2c(Cl)cccc2Cl)c1,0.47,-2.93,2.43,-4.44,0.68,6.82,10.6,1.03,2.47,8.94,23,1.66,1.76,7.96,19.3,3.04,7.53,4.32,8.47,-1.2
COc1cc2ncn(-c3cc(O[C@@H](C)c4ccccc4Cl)c(C(N)=O)s3)c2cc1OC,18.1,8.64,38.8,8,49.3,54,79.5,6.14,20.2,5.91,32,4.3,3.99,9.25,28.5,8.63,40.3,11.8,34.8,-3.61
COc1ccccc1Nc1ncc(-c2ccccc2)o1,8.83,4.39,11.1,3.63,12.5,8.13,8.47,-0.05,4.63,6.79,26.2,4.67,3.89,6.62,17.3,3.93,5.16,6.13,7.36,-1.34
O=C1Nc2ccc(C(=O)c3ccco3)cc2C1=Cc1cc(Cl)c(O)c(Cl)c1,67.3,3.22,13.3,3.45,36.7,4.59,15.1,1.22,7.56,27.5,75.8,2.93,9.42,18.1,61.8,21.7,66.8,20.4,65.3,3.9
CCCN1CCC=C(c2ccc(Nc3nc(Nc4ccccc4C(N)=O)c4cc[nH]c4n3)c(C)c2)C1,32.6,5.03,12.8,1.85,13.7,8.52,14.9,6.05,35.5,19.2,65.3,7.02,28.7,14.8,55.2,9.53,42.5,5.37,21.2,-2.63
CCn1c(-c2nonc2N)nc2c(C#CC(C)(C)O)nc(CN3CCCC3)cc21,3.35,0.07,4.15,0.15,23.3,-1.82,1.24,1.94,1.87,1.68,1.37,0.73,-0.46,2.4,0.35,-1.15,0.25,-2.44,-2.27,-0.36
COc1ccc2cc(-c3c(-c4ccncc4)nc(-c4ccc([S+](C)[O-])cc4)n3C)ccc2c1 (stereo not given),9.25,4.15,11,2.18,15.4,36,78.4,0.6,0.64,2.59,8.42,4.05,3.39,3.38,9.34,4.01,4.79,6.01,8.09,-0.63
CC1=C(C(=O)Nc2ccc3[nH]ncc3c2)C(c2ccc(Cl)c(Cl)c2)CC(=O)N1 (stereo not given),70.2,1.32,19.5,3.19,28.2,3.78,5.17,-1.16,1.61,2.18,3.96,4.74,30.5,1.68,1.98,1.25,4.28,1.27,2.63,-1.2
COc1ccc(-c2coc3ncnc(N)c23)cc1,7.06,3.4,8.81,1.56,15.3,3.11,8.06,1.83,6.08,4.43,10.2,5.34,5.29,12.5,8.75,7.11,8.23,6.08,6.94,-0.2
